Results as given in PubChem BioAssay (NCATS).
Where “and” joins values, the source holds several entries; their conditions need not be identical. Equal values may be shown once. Records with an inconclusive call do not appear. Calls of active or inactive are those of the source. Calls come from the whole dose curve; as a rule, active = well fitted curve in the direction sought with a large enough effect; inconclusive = small, poorly fitted or top-dose-only effect, or another doubt; inactive = no such curve, though single readings can be large; an effect the other way counts as inactive or inconclusive.

Experiments:
WaGa = assay: qHTS assay to identify novel small-molecules to repurpose for Merkel cell carcinoma treatment (AID 1296009); conditions: MCC and control cell lines, CellTiter-Glo viability, 72 h; series mostly up to 46 µM; note: nearly all actives have a fitted effect of over 60% in size
Outline: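 After compound transfer in DMSO, plates were kept 72 hr at 37 degree celsius. Luminescent ATP signal from CellTiter-Glo served as viability measure, normalized against DMSO and no-cell controls.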

C33A = assay: Primary qHTS to identify gynecologic anti-cancer compounds using libraries of approved drugs and bioactive compounds (AID 1345084); conditions: Gynecologic cancer cell panel viability, ATPlite luminescence, 48 h; series mostly up to 57.5 µM; note: nearly all actives have a fitted effect of over 55% in size
Outline: (§1)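 Five-concentration response, 48 h; readout is ATP-driven luciferase luminescence.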

CAOV3 = assay: as above; conditions: Gynecologic cancer cell panel viability, ATPlite luminescence, 48 h; series mostly up to 57.5 µM
Outline: as §1

CASKI = assay: as above; conditions: Gynecologic cancer cell panel viability, ATPlite luminescence, 48 h; series mostly up to 57.5 µM
Outline: as §1

Es-2 = assay: as above; conditions: Gynecologic cancer cell panel viability, ATPlite luminescence, 48 h; series mostly up to 57.5 µM
Outline: as §1

HeLa = assay: as above; conditions: Gynecologic cancer cell panel viability, ATPlite luminescence, 48 h; series mostly up to 57.5 µM
Outline: as §1

Hek293T = assay: as above; conditions: Gynecologic cancer cell panel viability, ATPlite luminescence, 48 h, control line for the selectivity index; series mostly up to 57.5 µM
Outline: as §1

JEG-3 = assay: as above; conditions: Gynecologic cancer cell panel viability, ATPlite luminescence, 48 h; series mostly up to 57.5 µM
Outline: as §1

OV90 = assay: as above; conditions: Gynecologic cancer cell panel viability, ATPlite luminescence, 48 h; series mostly up to 57.5 µM
Outline: as §1

PA-1 = assay: as above; conditions: Gynecologic cancer cell panel viability, ATPlite luminescence, 48 h; series mostly up to 57.5 µM
Outline: as §1

SKOV3 = assay: as above; conditions: Gynecologic cancer cell panel viability, ATPlite luminescence, 48 h; series mostly up to 57.5 µM
Outline: as §1

Tov-21-G = assay: as above; conditions: Gynecologic cancer cell panel viability, ATPlite luminescence, 48 h; series mostly up to 57.5 µM
Outline: as §1

Tov112D = assay: as above; conditions: Gynecologic cancer cell panel viability, ATPlite luminescence, 48 h; series mostly up to 57.5 µM
Outline: as §1

[1] = Drug repurposing screens with cells derived from glioblastoma tumor samples (AID 1345199); conditions: GBM patient neurospheres viability, ATP luminescence, 48 h; note: nearly all actives have a fitted effect of over 40% in size
Outline: (§2)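 Four patient lines of CD133+ GBM neurospheres were screened at several concentrations; hits were retested in those lines plus three slower-growing GBM lines, using 48-hour treatment and ATP-based viability.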

astro = assay: as above; conditions: viability, ATP luminescence, 48 h; series mostly up to 45.9 µM
Outline: as §2

[2] = at 45.9 µM (top of the series), tumour line B
[3] = at 45.9 µM (top of the series), tumour line D
[4] = at 46 µM (top of the series), tumour line A
[5] = at 46.1 µM (top of the series), tumour line C
% is set by controls: 0 for no effect and ±100 for the full control effect.

C[C@@H]1CCN(C(=O)[C@H](CCCN=C(N)N)NS(=O)(=O)c2cccc3c2NC[C@H](C)C3)[C@@H](C(=O)O)C1
inactive: Potency (WaGa) | Potency (C33A) | Potency (CAOV3) | Potency (CASKI) | Potency (Es-2) | Potency (HeLa) | Potency (Hek293T) | Potency (JEG-3) | Potency (OV90) | Potency (PA-1) | Potency (SKOV3) | Potency (Tov-21-G) | Potency (Tov112D) | activity, negative = cell killing [1, 2] 7.31% | activity, negative = cell killing [1, 3] -6.42% | activity, negative = cell killing [1, 4] -6.41% | activity, negative = cell killing [1, 5] -2.45% | Potency (astro)

CC1(C)OC(=O)NC1=O
inactive: Potency (WaGa) | Potency (C33A) | Potency (CAOV3) | Potency (CASKI) | Potency (Es-2) | Potency (HeLa) | Potency (Hek293T) | Potency (JEG-3) | Potency (OV90) | Potency (PA-1) | Potency (SKOV3) | Potency (Tov-21-G) | Potency (Tov112D) | activity, negative = cell killing [1, 2] -11.2% | activity, negative = cell killing [1, 3] -10.8% | activity, negative = cell killing [1, 4] -19.4% | activity, negative = cell killing [1, 5] 10.3% | Potency (astro)

O=C(O)c1ccccc1-c1ccc(C(F)(F)F)cc1
inactive: Potency (WaGa) | Potency (C33A) | Potency (CAOV3) | Potency (CASKI) | Potency (Es-2) | Potency (HeLa) | Potency (Hek293T) | Potency (JEG-3) | Potency (OV90) | Potency (PA-1) | Potency (SKOV3) | Potency (Tov-21-G) | Potency (Tov112D) | activity, negative = cell killing [1, 2] -7.48% | activity, negative = cell killing [1, 3] -6.37% | activity, negative = cell killing [1, 4] -14.4% | activity, negative = cell killing [1, 5] 1.99% | Potency (astro)

Cc1cccc(C)c1NC(=O)CN(CC(=O)O)CC(=O)O
inactive: Potency (WaGa) | Potency (C33A) | Potency (CAOV3) | Potency (CASKI) | Potency (Es-2) | Potency (HeLa) | Potency (Hek293T) | Potency (JEG-3) | Potency (OV90) | Potency (PA-1) | Potency (SKOV3) | Potency (Tov-21-G) | Potency (Tov112D) | activity, negative = cell killing [1, 2] 1.75% | activity, negative = cell killing [1, 3] -3.71% | activity, negative = cell killing [1, 4] -11.4% | activity, negative = cell killing [1, 5] -3.39% | Potency (astro)

OC[C@H]1O[C@@H](O[C@@H]2[C@@H](CO)O[C@](O)(CO)[C@H]2O)[C@H](O)[C@@H](O)[C@H]1O
inactive: Potency (WaGa) | Potency (C33A) | Potency (CAOV3) | Potency (CASKI) | Potency (Es-2) | Potency (HeLa) | Potency (Hek293T) | Potency (JEG-3) | Potency (OV90) | Potency (PA-1) | Potency (SKOV3) | Potency (Tov-21-G) | Potency (Tov112D) | activity, negative = cell killing [1, 2] -1.82% | activity, negative = cell killing [1, 3] 8.93% | activity, negative = cell killing [1, 4] -20.9% | activity, negative = cell killing [1, 5] -24.2% | Potency (astro)

CC1CC(OC(=O)C(O)c2ccccc2)CC(C)(C)N1C (stereo not given)
inactive: Potency (WaGa) | Potency (C33A) | Potency (CAOV3) | Potency (CASKI) | Potency (Es-2) | Potency (HeLa) | Potency (Hek293T) | Potency (JEG-3) | Potency (OV90) | Potency (PA-1) | Potency (SKOV3) | Potency (Tov-21-G) | Potency (Tov112D) | activity, negative = cell killing ([1]; at 20 µM (top of the series), tumour line C) 14.2% | activity, negative = cell killing ([1]; at 21.2 µM (top of the series), tumour line B) 1.64% | activity, negative = cell killing ([1]; at 21.2 µM (top of the series), tumour line D) -6.11% | activity, negative = cell killing [1, 2] -1.01% | activity, negative = cell killing [1, 3] 1.15% | activity, negative = cell killing [1, 4] -25.8% | activity, negative = cell killing [1, 5] -11% | Potency (astro)

Oc1ccc(C(O)CNCCCCCCNCC(O)c2ccc(O)c(O)c2)cc1O (stereo not given)
inactive: Potency (WaGa) | Potency (C33A) | Potency (CAOV3) | Potency (CASKI) | Potency (Es-2) | Potency (HeLa) | Potency (Hek293T) | Potency (JEG-3) | Potency (OV90) | Potency (PA-1) | Potency (SKOV3) | Potency (Tov-21-G) | Potency (Tov112D) | activity, negative = cell killing [1, 2] -10.1% | activity, negative = cell killing [1, 3] -27.7%

CCCn1cnc2c1c(=O)n(CCCCC(C)=O)c(=O)n2C
inactive: Potency (WaGa) | Potency (C33A) | Potency (CAOV3) | Potency (CASKI) | Potency (Es-2) | Potency (HeLa) | Potency (Hek293T) | Potency (JEG-3) | Potency (OV90) | Potency (PA-1) | Potency (SKOV3) | Potency (Tov-21-G) | Potency (Tov112D) | activity, negative = cell killing [1, 2] -7.91% | activity, negative = cell killing [1, 3] -10.9% | activity, negative = cell killing [1, 4] -20.8% | activity, negative = cell killing [1, 5] 14.2% | Potency (astro)

N[C@@H](CSCCCO)C(=O)O
inactive: Potency (WaGa) | Potency (C33A) | Potency (CAOV3) | Potency (CASKI) | Potency (Es-2) | Potency (HeLa) | Potency (Hek293T) | Potency (JEG-3) | Potency (OV90) | Potency (PA-1) | Potency (SKOV3) | Potency (Tov-21-G) | Potency (Tov112D) | activity, negative = cell killing [1, 2] 0.365% | activity, negative = cell killing [1, 3] -10% | activity, negative = cell killing [1, 4] -27% | activity, negative = cell killing [1, 5] -8.48% | Potency (astro)

O=c1cc(CO)occ1O
inactive: Potency (WaGa) | Potency (C33A) | Potency (CAOV3) | Potency (CASKI) | Potency (Es-2) | Potency (HeLa) | Potency (Hek293T) | Potency (JEG-3) | Potency (OV90) | Potency (PA-1) | Potency (SKOV3) | Potency (Tov-21-G) | Potency (Tov112D) | activity, negative = cell killing [1, 2] -1.08% and -4.58% | activity, negative = cell killing [1, 3] 14.9% and -7.17% | activity, negative = cell killing [1, 4] -25.5% and -9.07% | activity, negative = cell killing [1, 5] -15.8% and 18.8% | Potency (astro)
